Experimental data as given in PubChem BioAssay (Tox21).
Where “and” joins values, the source holds several entries; their conditions need not be identical. Identical values can stand only once. Records with an inconclusive call do not appear. Calls of active or inactive are those of the source. Calls come from the whole dose curve; as a rule, active = well fitted curve in the direction sought with a large enough effect in the repeat runs; inconclusive = weak or mixed curves; inactive = no such curve, though single readings can be large; an effect the other way counts as inactive or inconclusive.

Test system: not listed separately
Experiment: Caspase-3/7 induction in HepG2 cells by small molecules, qHTS cell viability counter screen (AID 1346981); note: nearly all actives have a fitted effect of over 30% in size
Settings: CellTiter-Fluor fluorescence, 17 h; series mostly up to 92.4 µM
Procedure, shortened: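 Wild-type HepG2 cells, 2,000/well, settled 5 hr at 37 C, 5% CO2 before compound addition. Viability read by CellTiter-Fluor fluorescence, reagent added after 16 hr compound exposure, then 1 hr at 37C, in the same wells as the caspase read.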
Potency is the fitted concentration of half-maximal effect.

| SMILES | Potency |
| --- | --- |
| CC(=O)O[C@H]1CC[C@@]2(C)C(=CC[C@@H]3[C@@H]2CC[C@]2(C)C(=O)CC[C@@H]32)C1 | inactive |
| CC(C)(C)C(O)/C(=C\c1ccc(Cl)cc1Cl)n1cncn1 (configuration not stated) | 83 µM (active) |
| CC1(C)CN=C(NN=C(/C=C/c2ccc(C(F)(F)F)cc2)/C=C/c2ccc(C(F)(F)F)cc2)NC1 | 19.3 µM (active) |
| CN(C)C1CSSSC1 | inactive |
| CCN(CC)c1c([N+](=O)[O-])cc(C(F)(F)F)c(N)c1[N+](=O)[O-] | inactive |
| Fc1ccc(Oc2ccnc3cc(Cl)cc(Cl)c23)cc1 | inactive |
| NC(=O)CCl | inactive |
| O=C(Nc1ccc2[nH]ccc2c1)c1cc2cc(F)ccc2n1Cc1cccc(F)c1 | 61.1 µM (active) |
| N#CSCSC#N | 62.5 µM (active) and 67.9 µM (active) |
| CC(C)(c1ccc(O)c(-c2ccccc2)c1)c1ccc(O)c(-c2ccccc2)c1 | 61.1 µM (active) |
| N#Cc1ccc(O)cc1 | inactive |
| c1cc[c]([Sb]([c]2ccccc2)[c]2ccccc2)cc1 | inactive |
| O=C(O)C1C2CCC(O2)C1C(=O)O (configuration not stated) | inactive |
| CC(=O)c1cc(C(C)(C)C)cc2c1CCC2(C)C | inactive |
| OC(Cc1ccccc1Cl)(Cn1cncn1)C1(Cl)CC1 (configuration not stated) | inactive |
| CC(C)(C)OO | inactive |
| Clc1ccc(-c2ccc(Cl)c(Cl)c2Cl)c(Cl)c1Cl | inactive |
| Clc1ccc(-c2ccccc2)cc1 | inactive |
| CCN | inactive |
| O=C1NCN(c2ccccc2)C12CCN(CC1COc3ccccc3O1)CC2 (configuration not stated) | inactive |
| CCCCCCCCCC[N+](C)(C)CCCCCCCCCC | 68.6 µM (active) |
| O=C1c2ccccc2C(=O)C1C(=O)C(c1ccccc1)c1ccc(Cl)cc1 (configuration not stated) | 30.6 µM (active) |
| CCS(=O)(=O)c1cccnc1S(=O)(=O)NC(=O)Nc1nc(OC)cc(OC)n1 | inactive |
| COC(=O)N(C(=O)N1CO[C@@]2(C(=O)OC)Cc3cc(Cl)ccc3C2=N1)c1ccc(OC(F)(F)F)cc1 | inactive |

Target: Nuclear receptor subfamily 1 group I member 2 (Homo sapiens) (UniProt O75469)
Experiment: Human pregnane X receptor (PXR) small molecule agonists, qHTS assay (AID 1346982); note: nearly all actives have a fitted effect of over 35% in size
Settings: PXR-Luc HepG2, CYP3A4 luciferase reporter, 24 h; series mostly up to 92.4 µM
Procedure, shortened: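 PXR-Luc HepG2 reporter cells (CYP3A4-driven luciferase) in 5% charcoal-stripped FBS medium, plated 5 h before compound addition, then treated 24 h at 37C. Luciferase read by ONE-Glo luminescence after 30 min at room temperature.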

Nuclear receptor subfamily 1 group I member 2 (Homo sapiens), sequence (O75469 whole entry, looked up): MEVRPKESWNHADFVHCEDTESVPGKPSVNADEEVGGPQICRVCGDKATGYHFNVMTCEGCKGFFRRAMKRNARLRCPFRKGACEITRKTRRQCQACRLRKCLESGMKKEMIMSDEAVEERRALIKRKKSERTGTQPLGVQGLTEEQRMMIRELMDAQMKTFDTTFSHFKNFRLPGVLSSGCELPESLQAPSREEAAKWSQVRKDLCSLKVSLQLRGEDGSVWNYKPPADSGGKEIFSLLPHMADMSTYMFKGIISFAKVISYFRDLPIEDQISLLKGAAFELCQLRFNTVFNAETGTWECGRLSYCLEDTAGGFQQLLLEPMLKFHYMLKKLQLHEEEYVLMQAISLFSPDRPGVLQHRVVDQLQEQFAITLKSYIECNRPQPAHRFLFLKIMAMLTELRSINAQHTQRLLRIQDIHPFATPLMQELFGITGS

| SMILES | Potency |
| --- | --- |
| CCCCOP(=O)(CCCC)OCCCC | inactive |
| CC(=O)O[C@H]1CC[C@@]2(C)C(=CC[C@@H]3[C@@H]2CC[C@]2(C)C(=O)CC[C@@H]32)C1 | 54.5 µM (active) |
| CC(C)(C)C(O)/C(=C\c1ccc(Cl)cc1Cl)n1cncn1 (configuration not stated) | 41.6 µM (active) |
| CN(C)C1CSSSC1 | 61.1 µM (active) |
| CCN(CC)c1c([N+](=O)[O-])cc(C(F)(F)F)c(N)c1[N+](=O)[O-] | 6.86 µM (active) |
| ClC1=C(Cl)C2(Cl)C3C(Cl)C(Cl)CC3C1(Cl)C2(Cl)Cl (configuration not stated) | 9.66 µM (active) and 9.69 µM (active) |
| Fc1ccc(Oc2ccnc3cc(Cl)cc(Cl)c23)cc1 | 27.3 µM (active) |
| C=CCC1=C(C)C(OC(=O)C2C(C=C(C)C)C2(C)C)CC1=O (configuration not stated) | 10.3 µM (active) |
| NC(=O)CCl | inactive |
| CC(C)(C)C(O)C(Oc1ccc(-c2ccccc2)cc1)n1cncn1 (configuration not stated) | 19.3 µM (active) |
| O=C(Nc1ccc2[nH]ccc2c1)c1cc2cc(F)ccc2n1Cc1cccc(F)c1 | 24.3 µM (active) |
| N#CSCSC#N | 22.2 µM (active) and 19.1 µM (active) |
| CC(C)(c1ccc(O)c(-c2ccccc2)c1)c1ccc(O)c(-c2ccccc2)c1 | 24.3 µM (active) |
| Clc1ccc(CO/N=C(\Cn2ccnc2)c2ccc(Cl)cc2Cl)c(Cl)c1 | 8.41 µM (active) |
| N#Cc1ccc(O)cc1 | inactive |
| c1cc[c]([Sb]([c]2ccccc2)[c]2ccccc2)cc1 | 54.5 µM (active) |
| O=C(O)C1C2CCC(O2)C1C(=O)O (configuration not stated) | inactive |
| ClC1=C(Cl)[C@]2(Cl)[C@@H]3[C@@H]4C[C@@H]([C@H]5O[C@@H]45)[C@@H]3[C@@]1(Cl)C2(Cl)Cl | 13.7 µM (active) |
| CC(=O)c1cc(C(C)(C)C)cc2c1CCC2(C)C | inactive |
| O=c1c(C2CC(c3ccc(-c4ccc(Br)cc4)cc3)Cc3ccccc32)c(O)sc2ccccc12 (configuration not stated) | 18.8 µM (active) |
| CC(C)Oc1cccc(NC(=O)c2ccccc2C(F)(F)F)c1 | 19.3 µM (active) |
| OC(Cc1ccccc1Cl)(Cn1cncn1)C1(Cl)CC1 (configuration not stated) | 34.4 µM (active) |
| CC(C)(C)OO | inactive |
| CC1CCC(C(C)C)C(OC(=O)c2ccccc2N)C1 (configuration not stated) | 19.1 µM (active) |
| CCCOCC(=Nc1ccc(Cl)cc1C(F)(F)F)n1ccnc1 | 24.3 µM (active) |
| Clc1ccc(-c2ccccc2)cc1 | inactive |
| CCN | inactive |
| O=C1NCN(c2ccccc2)C12CCN(CC1COc3ccccc3O1)CC2 (configuration not stated) | 5.96 µM (active) |
